Compound activity as filed in PubChem BioAssay.
A selection: hits, their analogues and other compounds. The true share with any hit is near 19%.
TDP1 cell CPT: DT40-hTDP1 cell growth loss with CPT; chicken DT40 Tdp1-/-;hTDP1 cells + 20 nM CPT, ATP luminescence, 48 h; Potency, µM (highest dose often 46.2 µM), hits mostly inhibitors; 420,000 compounds, 12% hits; AID 686979; note: nearly all actives have a fitted effect of over 55% in size
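Cell growth measured by CellTiter-Glo luminescence after a minimum 48 h, 37 C compound exposure with 20 nM CPT in Tdp1-knockout DT40 cells stably expressing hTDP1, seeded 400/well; qHTS titration format.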
HT1080-NT tox: kills 2HG-producing HT-1080-NT fibrosarcoma cells | HT-1080-NT fibrosarcoma viability, CellTiter-Glo ATP luminescence, 48 h | Potency, µM (highest dose often 46.1 µM), usual class: cytotoxic | 360,000 compounds, 1.6% hits | AID 686970;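 note: NT is the 2HG producing partner of a matched IDH1 knockdown line; nearly all actives have a fitted effect of over 55% in size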
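Fibrosarcoma NT cells, 750 per well in 5% FBS RPMI, were exposed to compound for 48 hours. Viability: CellTiter-Glo luminescence.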
IL1B secr inh: inhibitors of inflammasome signaling (IL-1 beta secretion). THP-1 LPS/ATP IL-1B secretion, AlphaLISA, 16 h; active compounds read low. activity change, % at 57.5 µM. 360,000 compounds, 4.7% hits; in the data active = activity change below about -50%; inconclusive = mostly about -30% to -49%
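Secreted IL-1B measured by AlphaLISA bead assay after 16 h compound exposure of THP-1 cells; compounds (final up to 57.5 uM) added 1 h before LPS (250 ng/mL) and ATP (1.25 mM) stimulation; lower signal means less secretion.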
ELG1 repair inh: ELG1-dependent DNA repair inhibition; AID 504467; Potency, µM (doses to about 46.1 µM), hits mostly inhibitors; HEK293T ELG1-luciferase reporter, luminescence, 16 h; DNA damage induced by 5-fluorouridine; 330,000 compounds, 2.3% hits; note: nearly all actives have a fitted effect of over 55% in size
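DMSO vehicle served as the neutral condition. Each well held 2,000 cells given 5-fluorouridine plus compound; after 16 hr at 37 °C/5% CO2, ONE-Glo was added and luciferase measured 30 min later.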
HT1080 IDH1KD tx: kills HT-1080 cells with IDH1 knockdown. 360,000 compounds, 2% hits. Potency, µM (series often up to 46.1 µM), actives largely listed as cytotoxic. HT-1080 IDH1 knockdown viability, ATP luminescence, 48 h. AID 686971
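Using the IDH1-knockdown HT-1080 line run in the same batch and compound series as the NT line, viability after 48 h at 37 °C was determined by CellTiter-Glo luminescence and expressed as % activity.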
DT40 TDP1 no CPT: qHTS for Inhibitors of human tyrosyl-DNA phosphodiesterase 1 (TDP1): qHTS in cells in absence of CPT; DT40 Tdp1-/- hTDP1 cells, no CPT, ATP luminescence, 48 h; Potency, µM (doses to about 46.2 µM), actives largely listed as inhibitors; 420,000 compounds, 15% hits; AID 686978, 2013; note: nearly all actives have a fitted effect of over 55% in size
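Growth kinetics read by CellTiter-Glo luminescence after ≥48 hr at 37 °C. Cells: DT40 Tdp1-/- stably carrying human TDP1, 400 per well, compound exposure in the absence of CPT (DMSO vehicle).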
A number is an active result; – = inactive; ? = inconclusive; · = not tested or not shown; ! = not active in a repeat; [ ] = remark or other dose. Unless noted, calls come from the whole dose curve; as a rule, active = well fitted curve in the direction sought with a large enough effect; inconclusive = small, poorly fitted or top-dose-only effect, or another doubt; inactive = no such curve, though single readings can be large; an effect the other way counts as inactive or inconclusive.

SMILES	TDP1 cell CPT	HT1080-NT tox	IL1B secr inh	ELG1 repair inh	HT1080 IDH1KD tx	DT40 TDP1 no CPT
Cc1ccc(NCc2cccn2-c2nnc(N3CCC(C(=O)NCc4ccc(OC(C)C)cc4)CC3)s2)cc1	?	·	·	·	·	18µM
CN1CC(C(=O)c2cccc(C(F)(F)F)c2)C(c2ccc(Cl)cc2)C1 (configuration not stated)	23.1µM	–	-82.5	–	–	?
CCOP(=O)(OCC)c1nc(-c2ccc(F)cc2)oc1NCc1ccccc1	?	?	-54	?	–	–
COP(=O)(OC)C(NC(C)=O)C(Cl)(Cl)Cl (configuration not stated)	–	–	–	–	–	?
COC(=O)c1cn(Cc2ccc(F)cc2)c2ccccc12	?	–	–	·	?	–
COc1ccc(OC(=O)N(C)C[C@@H]2OCc3cnnn3CCCC(=O)N([C@H](C)CO)C[C@@H]2C)cc1	–	–	–	·	–	–
FC(F)(F)c1cccc(C2NCc3ccccc3-n3cccc32)c1 (configuration not stated)	–	–	-88	–	?	?
Cc1ccc(NC(=O)Cn2c(=O)oc3cc(S(=O)(=O)N4CCCCCC4)ccc32)cc1Cl	12µM	·	·	·	·	21µM
O=[N+]([O-])c1cccc(CN2CC=C(c3ccc(F)cc3)CC2)c1	?	–	–	–	–	?
CCC1(C(=O)c2ccc(C)cc2)C2c3ccccc3OC(=O)C21C(=O)O (configuration not stated)	–	–	–	–	–	–
CCOP(=O)(NC(C)C)Oc1ccc(SC)c(C)c1 (configuration not stated)	22µM	–	–	·	–	22µM!
C=C1C(=O)OC2C1CCC(C)C1(O)C=CC(=O)C21C (configuration not stated)	2.59µM	?	-108.6	·	?	2.31µM
O=C(Cn1c(=O)oc2cc(S(=O)(=O)N3CCCC3)ccc21)Nc1cccc(C(F)(F)F)c1	13µM	–	–	–	–	15µM
O=c1c2ccccc2nc(N2CCCC2)n1-c1ccccc1	?	–	–	–	–	14.6µM
Cc1ccc(C(O)(C(=O)OC(C)C)C(O)c2ccc(F)cc2)cc1 (configuration not stated)	?	–	–	·	–	21µM
COC[C@H]1OC(=O)c2coc3c2[C@@]1(C)C1=C(C3=O)[C@@H]2CCC(=O)[C@@]2(C)C[C@H]1OC(C)=O	0.92µM	?	-101	·	23µM	1.8µM
Cc1cccc(C)c1-n1nnnc1C(c1cccc2ccccc12)N1CCC2(CC1)C(=O)NCN2c1ccccc1 (configuration not stated)	18.4µM	–	–	·	–	11.6µM
Cc1csc(N2CCc3ccccc32)n1	–	–	–	?	–	–
CN(C)Cc1c[nH]c2cc([N+](=O)[O-])ccc12	–	–	–	·	–	–
COc1ccc(CCNc2oc(-c3ccc(OC)c(OC)c3)nc2P(=O)(OC)OC)cc1OC	–	–	–	–	–	?
c1ccc(CN2CCC3(CCNCC3)CC2)cc1	4.6µM	·	·	·	·	3.3µM
CCOP(=O)(OCC)c1nc(-c2ccc(Br)cc2)oc1N1CCCCC1	10µM	–	–	–	–	8.2µM
CCOc1ccc(NCc2cccn2-c2nnc(N3CCC(C(=O)NCC(C)c4ccccc4)CC3)s2)cc1 (configuration not stated)	23µM	·	·	·	·	8.2µM
CCCNC(=O)N1[C@H]2CC[C@@H]1C(C(=O)OC)=C(c1ccccc1)C2	–	–	–	·	–	·
CS(=O)(=O)c1ccc(C2=C(CNC(=O)c3ccc([N+](=O)[O-])cc3)[C@H]3CC[C@@H](C2)N3Cc2ccccc2)cc1	–	–	–	·	–	–
SMILES	TDP1 cell CPT	HT1080-NT tox	IL1B secr inh	ELG1 repair inh	HT1080 IDH1KD tx	DT40 TDP1 no CPT
O=c1c2ccccc2nc(-c2ccccc2)n1-c1ccccc1	?	–	–	–	–	8.2µM
COC(=O)c1cc(NC(=O)Cn2nc(-c3ccccc3)c3c(c2=O)CCCC3)cc(C(=O)OC)c1	?	·	·	·	·	18.4µM
COC(=O)C1=C(c2ccc(-c3ccccc3)c(F)c2)C[C@@H]2CC[C@H]1N2C(=O)NC1Cc2ccccc2C1	?	–	–	–	–	?
C=Cc1cc(OC)c2c(c1)c(=O)oc1c2cc(OC)c2c(O)ccc(C3OC(C)C(O)C(C)(O)C3O)c21 (configuration not stated)	0.16µM	9.2µM	-100	·	1.5µM	0.21µM
CC(C)OP(=O)(OC(C)C)C(NCc1ccccc1)c1ccccc1 (configuration not stated)	?	–	–	–	–	23µM
C#CC1(O)CCC2C3CCC4=C/C(=N/OCC(=O)NCC(=O)NC(C(=O)O)C(C)C)CC[C@]4(C)C3CC[C@@]21C (some centres not stated)	–	–	–	?	–	–
Cn1c(O)c(C=Nc2ccccc2-c2ccccc2)c(=O)n(C)c1=O	–	–	–	–	–	–
Cc1ccc(N2C(=O)CC(=O)NC2=O)cc1	–	–	–	·	–	–
CCOc1ccc(NCc2cccn2-c2nnc(N3CCC(C(=O)NCc4ccc(C)cc4)CC3)s2)cc1	9.2µM	·	·	·	·	7.3µM
C=CCN1CC[C@]23c4c5ccc(O)c4OC2C(O)C=CC3[C@H]1C5 (some centres not stated)	–	–	–	–	–	–
Cc1cccc(-c2nc3ccc(C(=O)N4CCC5(CC4)OCCO5)cc3nc2-c2cccc(C)c2)c1	?	?	-77.3	?	?	?
C[N+]1([O-])[C@@H]2CC[C@H]1CC(OC(=O)C(CO)c1ccccc1)C2 (some centres not stated)	–	·	·	·	·	–
CN(C)CCN(CC1CCCN(Cc2ccccc2F)C1)C(=O)Cc1c(F)cccc1F (configuration not stated)	–	–	?	–	–	–
CCC(C)N1C(=O)/C(=C\c2cnc(N(C)C)nc2)C(=O)NC1=S (configuration not stated)	?	?	-52	?	–	?
Cc1cccc(CN2CCN(C(=O)Cc3ccccc3)CC2)c1	–	–	–	–	–	–
Cc1ccc(-n2nc(C)cc2NC(=O)COc2cc(C)cc3oc(=O)c4c(c23)CCC4)cc1	?	–	–	?	–	29µM
O=c1c2ccccc2nc(Cc2ccccc2)n1-c1cccc(O)c1	14.6µM	–	–	–	–	20.6µM
Cc1ccc(Cl)cc1N1CCN(c2ncnc3c2nc2n3CCCC2)CC1	?	·	·	·	·	18.4µM
CCOC(=O)C1(CCc2ccccc2)CCN(Cc2cccc3c2OCO3)CC1	?	?	-85.3	?	?	9.2µM
O=C(NC1C=CS(=O)(=O)C1)c1sc2ccccc2c1Cl (configuration not stated)	?	15.8µM	-97.1	–	11.2µM	23.1µM
CCCOC(=O)COc1cc(C)cc2oc(=O)c3c(c12)CCC3	–	–	–	?	–	–
